PubChem BioAssay AID1159580 (chemical genetic matrix, 2015)
Hit rate of the full screen: of about 5,500 compounds, about 2,000 (36%) were called active. Roughly 18% stayed inconclusive and do not appear here. Cut-off read from the data, not from the text of the source: active = normalized growth mostly below about 0.91 (no sharp cut-off); inconclusive = no clear call, values can overlap the other calls; inactive = mostly above about 0.92. This is one part of the list.

Assay: chemical genetic growth profiling, strain panel (AID 1159580);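 note: tested at 20 µM; growth read once vehicle control cultures reached saturation at 30 °C; 1 = growth at the plate median or of vehicle wells; lower values mean less growth of the strain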
Conditions: growth OD

Measured: normalized growth

O=c1cc(-c2ccc(O)cc2)oc2cc(O[C@@H]3O[C@H](CO)[C@@H](O)[C@H](O)[C@H]3O)cc(O)c12
inactive: S. cerevisiae deletion strains, locus YJR075W, strain HOC1, active compounds read low 0.993 | S. cerevisiae deletion strains, locus YKL009W, strain mrt4, active compounds read low 0.936 | S. cerevisiae deletion strains, locus YKL068W, active compounds read low 0.989 | S. cerevisiae deletion strains, locus YKL085W, strain MDH1 (second series), active compounds read low 0.974 | S. cerevisiae deletion strains, locus YKL085W, strain MDH1, active compounds read low 0.974 | S. cerevisiae deletion strains, locus YKL160W, strain elf1, active compounds read low 0.985 | S. cerevisiae deletion strains, locus YKR001C, strain vps1, active compounds read low 0.958 | S. cerevisiae deletion strains, locus YKR026C, strain gcn3, active compounds read low 1.01 | S. cerevisiae deletion strains, locus YKR091W, strain srl3, active compounds read low 1 | S. cerevisiae deletion strains, locus YLL001W, strain dnm1, active compounds read low 1.01 | S. cerevisiae deletion strains, locus YLL026W, active compounds read low 1.01 | S. cerevisiae deletion strains, locus YLL041C, strain sdh2, active compounds read low 1 | S. cerevisiae deletion strains, locus YLR027C, strain aat2, active compounds read low 0.997 | S. cerevisiae deletion strains, locus YLR039C, strain RIC1, active compounds read low 0.996 | S. cerevisiae deletion strains, locus YLR058C, strain SHM2, active compounds read low 0.989 | S. cerevisiae deletion strains, locus YLR102C, strain apc9, active compounds read low 0.968 | S. cerevisiae deletion strains, locus YLR113W, strain HOG1, active compounds read low 1.03 | S. cerevisiae deletion strains, locus YLR221C, strain rsa3, active compounds read low 1.04 | S. cerevisiae deletion strains, locus YLR258W, strain gsy2, active compounds read low 0.996 | S. cerevisiae deletion strains, locus YLR262C, strain YPT6 (second series), active compounds read low 1.02 | S. cerevisiae deletion strains, locus YLR262C, strain YPT6, active compounds read low 0.971 | S. cerevisiae deletion strains, locus YLR268W, strain sec22, active compounds read low 0.963 | S. cerevisiae deletion strains, locus YLR320W, strain mms22, active compounds read low 1.05 | S. cerevisiae deletion strains, locus YLR330W, strain CHS5, active compounds read low 0.985 | S. cerevisiae deletion strains, locus YLR342W, strain FKS1 (second series), active compounds read low 0.98 | S. cerevisiae deletion strains, locus YLR342W, strain FKS1, active compounds read low 1.01 | S. cerevisiae deletion strains, locus YLR357W, strain rsc2, active compounds read low 1.01 | S. cerevisiae deletion strains, locus YLR370C, strain arc18, active compounds read low 0.976 | S. cerevisiae deletion strains, locus YLR371W, strain rom2, active compounds read low 0.964 | S. cerevisiae deletion strains, locus YLR384C, strain iki3, active compounds read low 1.01 | S. cerevisiae deletion strains, locus YLR418C, strain cdc73, active compounds read low 0.964 | S. cerevisiae deletion strains, locus YML016C, strain PPZ1, active compounds read low 0.988 | S. cerevisiae deletion strains, locus YML032C, strain rad52, active compounds read low 0.973 | S. cerevisiae deletion strains, locus YML120C, strain ndi1, active compounds read low 0.986 | S. cerevisiae deletion strains, locus YML124C, strain tub3, active compounds read low 0.983 | S. cerevisiae deletion strains, locus YMR058W, strain fet3, active compounds read low 1.02 | S. cerevisiae deletion strains, locus YMR078C, strain ctf18, active compounds read low 1.01 | S. cerevisiae deletion strains, locus YMR125W, strain sto1, active compounds read low 0.968 | S. cerevisiae deletion strains, locus YMR129W, active compounds read low 1 | S. cerevisiae deletion strains, locus YMR205C, strain PFK2, active compounds read low 1.01 | S. cerevisiae deletion strains, locus YMR223W, strain ubp8, active compounds read low 1.01 | S. cerevisiae deletion strains, locus YMR231W, strain pep5, active compounds read low 1 | S. cerevisiae deletion strains, locus YMR307W, strain GAS1, active compounds read low 1.02 | S. cerevisiae deletion strains, locus YNL067W, strain RPL9B, active compounds read low 1.01 | S. cerevisiae deletion strains, locus YNL071W, strain lat1, active compounds read low 0.995 | S. cerevisiae deletion strains, locus YNL153C, strain GIM3, active compounds read low 1 | S. cerevisiae deletion strains, locus YNL183C, strain NPR1, active compounds read low 0.975 | S. cerevisiae deletion strains, locus YNL209W, strain ssb2, active compounds read low 0.994 | S. cerevisiae deletion strains, locus YNL233W, strain BNI4, active compounds read low 0.987 | S. cerevisiae deletion strains, locus YNL248C, strain rpa49, active compounds read low 1.08 | S. cerevisiae deletion strains, locus YNL250W, strain rad50, active compounds read low 0.98 | S. cerevisiae deletion strains, locus YNL271C, strain bni1, active compounds read low 0.975 | S. cerevisiae deletion strains, locus YNL298W, strain CLA4, active compounds read low 0.98 | S. cerevisiae deletion strains, locus YNL307C, strain MCK1, active compounds read low 0.973 | S. cerevisiae deletion strains, locus YNL322C, strain KRE1 (second series), active compounds read low 0.993 | S. cerevisiae deletion strains, locus YNL322C, strain KRE1, active compounds read low 0.987 | S. cerevisiae deletion strains, locus YNR049C, strain mso1, active compounds read low 1.03 | S. cerevisiae deletion strains, locus YNR052C, strain pop2, active compounds read low 0.997 | S. cerevisiae deletion strains, locus YOL012C, strain htz1 0.98 | S. cerevisiae deletion strains, locus YOL147C, strain pex11, active compounds read low 0.978 | S. cerevisiae deletion strains, locus YOR001W, strain rrp6, active compounds read low 1.04 | S. cerevisiae deletion strains, locus YOR061W, strain CKA2, active compounds read low 0.979 | S. cerevisiae deletion strains, locus YOR069W, strain VPS5, active compounds read low 0.978 | S. cerevisiae deletion strains, locus YOR070C, strain gyp1, active compounds read low 1.02 | S. cerevisiae deletion strains, locus YOR080W, strain dia2, active compounds read low 1.01 | S. cerevisiae deletion strains, locus YOR083W, strain WHI5, active compounds read low 0.974 | S. cerevisiae deletion strains, locus YOR106W, strain vam3, active compounds read low 0.966 | S. cerevisiae deletion strains, locus YOR136W, strain idh2, active compounds read low 0.958 | S. cerevisiae deletion strains, locus YOR144C, strain elg1, active compounds read low 0.98 | S. cerevisiae deletion strains, locus YOR184W, strain ser1, active compounds read low 1 | S. cerevisiae deletion strains, locus YOR231W, strain MKK1, active compounds read low 1.05 | S. cerevisiae deletion strains, locus YOR265W, strain rbl2, active compounds read low 1.01 | S. cerevisiae deletion strains, locus YOR270C, strain vph1, active compounds read low 1.06 | S. cerevisiae deletion strains, locus YOR290C, strain snf2, active compounds read low 0.961 | S. cerevisiae deletion strains, locus YOR316C, strain cot1, active compounds read low 0.969 | S. cerevisiae deletion strains, locus YPL051W, strain arl3, active compounds read low 1.03 | S. cerevisiae deletion strains, locus YPL078C, strain atp4, active compounds read low 0.968 | S. cerevisiae deletion strains, locus YPL106C, strain sse1, active compounds read low 1 | S. cerevisiae deletion strains, locus YPL240C, strain hsp82, active compounds read low 1.01 | S. cerevisiae deletion strains, locus YPL241C, strain CIN2, active compounds read low 0.994 | S. cerevisiae deletion strains, locus YPL256C, strain CLN2, active compounds read low 1 | S. cerevisiae deletion strains, locus YPR119W, strain clb2, active compounds read low 0.989 | S. cerevisiae deletion strains, locus YPR141C, strain kar3, active compounds read low 0.968 | S. cerevisiae deletion strains, locus YPR163C, strain tif3, active compounds read low 0.982 | S. cerevisiae deletion strains, locus YPR167C, strain met16, active compounds read low 0.979 | S. cerevisiae deletion strains, strain wtn01, active compounds read low 0.955 | S. cerevisiae strains, strain wild type, active compounds read low 0.993
